{"source": "PubChem BioAssay (Tox21)", "key": {"[1]": {"test": "cAMP Responsive Elements (CRE) small molecule antagonists, cell-based qHTS assay: qHTS cell viability counter screen (AID 2060913); also: nearly all actives have a fitted effect of over 40% in size", "method_in_brief": "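Cytotoxicity counter screen multiplexed with the CRE-bla antagonist read: HEK293T cells in DMEM with dialyzed FBS and 25 mM HEPES were treated 3 hrs under 0.25 uM final NKH477, then viability measured by CellTiter-Glo luminescence.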"}, "[2]": {"test": "cAMP Responsive Elements (CRE) small molecule agonists, cell-based qHTS assay: qHTS cell viability counter screen (AID 2060914); also: nearly all actives have a fitted effect of over 50% in size", "method_in_brief": "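Cells are seeded and incubated 18 h, treated with compounds in DMSO for 3 h, read for the bla reporter, then given CellTiter-Glo; luminescence is measured after 30 min at room temperature.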"}}, "note": "Results filed as inconclusive are left out. Entries that show only a call come without a potency. Calls of active or inactive are those of the source. Calls follow the shape of the dose curve; as a rule, active = well fitted cell-killing curve with a large enough effect in the repeat runs; inconclusive = weak or mixed curves, or effect the other way; inactive = flat fitted curve, though single readings scatter.", "data": [{"smiles": "CCOCCn1c(N2CCCN(C)CC2)nc2ccccc21", "values": [{"measurement": "Potency", "setting": "[1]", "result": "inactive"}, {"measurement": "Potency", "setting": "[2]", "result": "inactive"}]}, {"smiles": "CCCOCC(C)OCC(C)O", "note": "(stereo unspecified)", "values": [{"measurement": "Potency", "setting": "[1]", "result": "inactive"}, {"measurement": "Potency", "setting": "[2]", "result": "inactive"}]}, {"smiles": "O=C(O)CCN(C1(C(=O)NO)CCCC1)S(=O)(=O)c1ccc(Oc2ccc(F)cc2)cc1", "values": [{"measurement": "Potency", "setting": "[1]", "result": "inactive"}, {"measurement": "Potency", "setting": "[2]", "result": "inactive"}]}, {"smiles": "O=C1C(c2[nH]c3ccc(S(=O)(=O)O)cc3c2O)=Nc2ccc(S(=O)(=O)O)cc21", "values": [{"measurement": "Potency", "setting": "[1]", "result": "inactive"}, {"measurement": "Potency", "setting": "[2]", "result": "inactive"}]}, {"smiles": "CCCCCCOCCOCCO", "values": [{"measurement": "Potency", "setting": "[1]", "result": "inactive"}, {"measurement": "Potency", "setting": "[2]", "result": "inactive"}]}, {"smiles": "CCc1ccc(C)cc1", "values": [{"measurement": "Potency", "setting": "[1]", "result": "inactive"}, {"measurement": "Potency", "setting": "[2]", "result": "inactive"}]}, {"smiles": "NC(=O)c1ncn([C@@H]2O[C@H](CO)[C@@H](O)[C@H]2O)n1", "values": [{"measurement": "Potency", "setting": "[1]", "result": "inactive"}, {"measurement": "Potency", "setting": "[2]", "result": "inactive"}]}, {"smiles": "OCCNCCO", "values": [{"measurement": "Potency", "setting": "[1]", "result": "inactive"}, {"measurement": "Potency", "setting": "[2]", "result": "inactive"}]}, {"smiles": "CN1Cc2cc(C(=O)N3CCC(C4CCNCC4)CC3)ccc2NC(CC(=O)O)C1=O", "note": "(stereo unspecified)", "values": [{"measurement": "Potency", "setting": "[1]", "result": "inactive"}, {"measurement": "Potency", "setting": "[2]", "result": "inactive"}]}, {"smiles": "NNS(=O)(=O)c1ccc(Oc2ccc(S(=O)(=O)NN)cc2)cc1", "values": [{"measurement": "Potency", "setting": "[1]", "result": "inactive"}, {"measurement": "Potency", "setting": "[2]", "result": "inactive"}]}, {"smiles": "O=C(/N=N/C(=O)OCc1ccccc1)OCc1ccccc1", "values": [{"measurement": "Potency", "setting": "[1]", "result": "inactive"}, {"measurement": "Potency", "setting": "[2]", "result": "inactive"}]}, {"smiles": "CCN(CC)c1ccc2c(C)cc(=O)oc2c1", "values": [{"measurement": "Potency", "setting": "[1]", "result": "inactive"}, {"measurement": "Potency", "setting": "[2]", "result": "inactive"}]}, {"smiles": "C[C@@H](O)[C@H]1C(=O)N2C(C(=O)O)=C([C@H]3CCCO3)S[C@H]12", "values": [{"measurement": "Potency", "setting": "[1]", "result": "inactive"}, {"measurement": "Potency", "setting": "[2]", "result": "inactive"}]}, {"smiles": "C=C1C[C@H]2[C@@H]3C=C(C)C4=CC(=O)CC[C@]4(C)[C@H]3CC[C@]2(C)[C@@]1(OC(C)=O)C(C)=O", "values": [{"measurement": "Potency", "setting": "[1]", "result": "inactive"}, {"measurement": "Potency", "setting": "[2]", "result": "inactive"}]}, {"smiles": "CCCc1ccc(N)cc1", "values": [{"measurement": "Potency", "setting": "[1]", "result": "inactive"}, {"measurement": "Potency", "setting": "[2]", "result": "inactive"}]}, {"smiles": "CCCCCCc1ccc(-c2ccc(C#N)cc2)cc1", "values": [{"measurement": "Potency", "setting": "[1]", "result": "inactive"}, {"measurement": "Potency", "setting": "[2]", "result": "inactive"}]}, {"smiles": "Cc1ccc(Cl)c(OCC(O)CNC(C)(C)C)c1", "note": "(stereo unspecified)", "values": [{"measurement": "Potency", "setting": "[1]", "result": "inactive"}, {"measurement": "Potency", "setting": "[2]", "result": "inactive"}]}, {"smiles": "O=C1[C@H]2CCCC[C@H]2C(=O)N1CCCCN1CCN(c2nsc3ccccc23)CC1", "values": [{"measurement": "Potency", "setting": "[1]", "result": "inactive"}, {"measurement": "Potency", "setting": "[2]", "result": "inactive"}]}]}
